We go through 15 compounds from PubChem BioAssay AID720485 (Milwaukee Institute for Drug Discovery, 2013).

SMILES strings stand for the structures. The list shows a part of the results. Values without a mark were called inactive. The source made the active and inactive calls.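 Rule for the calls: active = percent inhibition of 50% or more; inactive = the rest.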

The subject of this assay is Hepatitis C virus NS3 helicase. The assay can be described thus: NS3h DNA-binding blockers re-examined – biochemical, fluorescence polarization, ChemBridge library, confirmation (AID 720485). The note with it: NS3h binding to Cy5-dT15 DNA, at 100 µM, stronger effect = higher value. On the technique in general: Fluorescence polarisation rises when a labelled molecule tumbles more slowly, as on binding a larger partner.
Regarding `O=c1c2c(nc3cc(-c4cccc(F)c4)[nH]n13)CCS2`, the inhibition is 41.5%. Under `N#Cc1c(N)nc2sc(C(=O)Nc3ccccc3)c(N)c2c1-c1ccco1` stands 4.44%; under `O=C(NC(=S)Nc1ccc(-c2nc3cc(Cl)ccc3o2)cc1)c1ccco1`, 11.8%.

With `CCN(CC)c1ccc(C=C2C(=O)N(C)C(=O)N(C)C2=O)c(O)c1`, the inhibition is 12.9%.

Consider `CCN(CC)c1ccc(NC(=O)/C(=C\c2ccccc2)NC(C)=O)cc1`, for which the inhibition is 23.5%. As for `O=C1NC(=O)C(=Cc2cc([N+](=O)[O-])cc(Br)c2O)C(=O)N1`, the figure is 19.3%. As for `CC(C)(C)N1C(=O)NC(=O)C(=Cc2cccs2)C1=O`, the figure is 20.3%; as for `COc1cc(C=C2C(=O)NC(=O)NC2=O)ccc1OCCOc1ccc([N+](=O)[O-])cc1`, 2.33%; as for `COc1cc(/C(O)=C(\C#N)c2nc3ccccc3n2C)cc(OC)c1OC`, 7.62%. Under `CCOc1ccc(C=C2C(=O)NC(=O)NC2=O)cc1Cl` stands 16.1%; under `COc1ccc(C(=O)Oc2ccc3oc(=O)cc(C)c3c2)cc1OC`, 0.212%. As to `Cc1ccc(C(=O)NCCNc2ccc([N+](=O)[O-])cc2)cc1`, the inhibition is 16.1%. On to `C=CCN1C(=O)/C(=C\c2cc(OC)c(O)c([N+](=O)[O-])c2)C(=O)NC1=S`, for which the inhibition was 37.2%.

In the case of `Cc1ccc(C(=O)C[n+]2cc(-c3ccccc3)n3c2CCCCC3)cc1`, the inhibition is 0.212%. In the case of `COc1ccc(N2C(=O)C=CC2=O)c([N+](=O)[O-])c1`, the inhibition is 65.8% (active).

Usually inhibition stands for the change of the read-out against control, counted positive when it falls.
